Assay results taken from PubChem BioAssay (NCI).
Compounds without any hit were thinned out: in the full panel of roughly 83,000, 20% have a hit.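 Treatment: one concentration, 48 hours, 96-well format. Scoring: percent growth, with anything below 10 considered active.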 Unmarked numbers belong to inactive results. Active and inactive are the calls of the source.

What follows are compounds tested on HL-60(TB) leukemia (assay: NCI-60 one-dose screen, 48 h (100 = growth as untreated, 0 = no growth, -100 = all killed)). Settings: 10 µM unless noted.

SMILES	growth
Clc1ccc(/C=C/c2cc(N3CCOCC3)c3cc(Cl)c(Cl)cc3n2)cc1	-16.3% (active)
CNC(=O)c1cc(Oc2ccc3nc(Nc4ccc(Cl)c(C(F)(F)F)c4)ccc3c2)ccn1	62.6%
CC(=O)N/C(=C1/OC(C(O)C(O)C(O)CO)CN1C)[P+](c1ccccc1)(c1ccccc1)c1ccccc1 (stereo unspecified)	97.9%
Nc1cc(C(=O)O)[nH]c(=S)n1	123%
Cc1c(Br)cccc1NC(=O)c1sc2nc3c(cc2c1N)CN(Cc1ccccc1)CC3	-30.5% (active)
COc1c(CCC[P+](c2ccccc2)(c2ccccc2)c2ccccc2)cc2c(c1OC)OCO2	10.2%
